The record followed here is the supplement of paper PMC12669032.

Assay [1] concerns Roseburia intestinalis. In words: growth AUC relative to DMSO control (median of replicates) (fraction); higher = more growth (less inhibition), active = hit call of the paper. The note with it: 20 µM; 24 h. A digest of the protocol:
(§1)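 Gut bacteria were grown singly in mGAM at 37 °C without oxygen, from OD600 0.05, alongside 20 µM compound in 1% DMSO, and OD600 was read each hour for 24 h. Area under the growth curve was normalised to the median of solvent-only wells per plate, or to row and column medians on the industrial chemical plate. The minimum OD was set to 0 beforehand, and the reported value is the median of three biological replicates grown on separate days.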

In assay [2] the test system is Streptococcus salivarius. The assay is described as above. The following applies: 20 µM; 24 h. A digest of the protocol:
as §1

Values without a mark were called inactive.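 Rule for the calls: active = AUC reduced over 20% with Padj below 0.05 in at least 2 of 3 replicates; inactive = otherwise.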

As for `CCCN(CCC)C(=O)SCc1ccccc1`, the entries for the “growth AUC” value in assay [1] and in assay [2] were 0.984 and 1, respectively.
For `NCP(=O)(O)O`, in that order: 1.04 and 1.02.
As for `COP(=S)(OC)Oc1ccc(S(C)(=O)=O)c(C)c1`, the “growth AUC” value in assay [1] is 0.985; in assay [2], 0.972.
For the molecule `COP(=O)(OC)SCn1c(=O)oc2cc(Cl)cnc21`, the “growth AUC” value is 1.06 in assay [1] and 0.978 in assay [2].
In the same order, the values of `O=C(O)C(F)(F)C(F)(F)C(F)(F)C(F)(F)C(F)(F)C(F)(F)C(F)(F)F` are 1 and 1.01.
On to `COC(=O)N(OC)c1ccccc1COc1ccn(-c2ccc(Cl)cc2)n1`, for which the “growth AUC” value in assay [1] is 0.945; in assay [2], 0.928.
As to `CCCOCC(=Nc1ccc(Cl)cc1C(F)(F)F)n1ccnc1`, the “growth AUC” value in assay [1] was 0.805; in assay [2], 0.982.
Turning to `Clc1ccccc1-c1nnc(-c2ccccc2Cl)nn1`, the entries for the “growth AUC” value in assay [1] and in assay [2] were 1.1 and 0.984, respectively.
In the same order, the values of `CC1(C(=O)Nc2ccc(O)c(Cl)c2Cl)CCCCC1` are 0.86 and 0.967.
Consider `Oc1cccc2cccnc12`, for which the entries for the “growth AUC” value in assay [1] and in assay [2] were 1 and 0.995, respectively.
For `CCOc1cc(Oc2ccc(C(F)(F)F)cc2Cl)ccc1[N+](=O)[O-]`, the “growth AUC” value in assay [1] was 0.884; in assay [2] it was 0.976.
As for `COP(=O)(OC)C(O)C(Cl)(Cl)Cl` (stereo unspecified), the “growth AUC” value in assay [1] is 1; in assay [2] it was 1.02.
In the same order, the values of `COC(=O)c1cc(Oc2ccc(Cl)cc2Cl)ccc1[N+](=O)[O-]` are 0.891 and 1.02.
